Shown are actives, neighbours in structure and some others; about 1.9% of the full set was active somewhere.
dFosB act: mouse delta FosB homodimer activation | P13346 | purified delta FosB, TAMRA-CDK5 oligo fluorescence polarization; percent of positive-control signal above neutral wells | activation, % at 25 µM | 340,000 compounds, 0.99% hits;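 active means mean activation above about 17%, with every replicate also reaching it, limit read from the data, passing the limit was not always enough; inconclusive means only one of the two conditions met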
A1 inh: inhibitors of the anti-apoptotic protein A1, read as caspase activation; MEF A1-2A-BIM cells, Caspase-Glo 3/7 luminescence, 3 h; percent of clofoctol response, vehicle zero; caspase activation, % (test concentration not listed); 330,000 compounds, 0.066% hits;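 active means over half of replicate activation scores above 10%, or exactly half above 10 with the replicate mean above 10; inconclusive means replicate mean below 10 yet half the replicates above 10; inactive means over half of replicates below 10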
Neddylation inh: blocks human cullin neddylation | P61081+Q13564 | TR-FRET cullin neddylation, biochemical | inhibition, % at 25 µM | 360,000 compounds, 0.58% hits | AID 651699; in the data active means inhibition above about 36%
INS-1E GSIS act: primary screen for activators of insulin secretion dependent on glucose, INS-1E cells, GLuc reporter luminescence; INS-1E GLuc reporter insulin secretion, 2-3 h; activation, % at 16.6 µM; 370,000 compounds, 0.61% hits;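 active means lowest replicate activation of at least 40%, so every replicate reaches that level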;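 further: 0% = median of neutral control wells and 100% = median of IBMX positive control wells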
Vif inh: inhibitors of HIV Vif; HEK293T cells, Vif self-association by quenched fluorescence, imaging, 24 h; inhibition, % at 7.49 µM; 340,000 compounds, 0.35% hits; in the data active means inhibition above about 50%, passing the limit was not always enough; inconclusive means no clear call, values can overlap the other calls; inactive means below about 31%
Neddyl inh conf: confirmation of human cullin neddylation inhibitors; TR-FRET cullin neddylation biochemical assay; 1,800 compounds, 13% hits; shares compounds with Neddylation inh; calls only at 25 µM; in the data active means inhibition above about 40%;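 further: neddylation substrate is the cullin 1 ring ligase complex with SKP2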
The depositor's hits bear a star; i = inactive; ? = inconclusive; · = no result shown; + = active, no number; ! = not active in a repeat.

SMILES	dFosB act	A1 inh	Neddylation inh	INS-1E GSIS act	Vif inh	Neddyl inh conf
Cc1ccc2[nH]c3c(=O)n(N)c(C)nc3c2c1	2	-5	41*	1	-4	+
Cc1ccccc1OC1=NS(=O)(=O)c2ccccc21	5	1	6	13	-8	·
O=C(NC1CCCC1)[C@@H]1[C@@H](CO)[C@@H]2Cn3c(ccc(-c4cccnc4)c3=O)[C@H]1N2CCc1ccccc1	·	·	·	2	·	·
CO[C@H]1CN(C)C(=O)c2cc(NC(=O)C3CC3)ccc2OC[C@H](C)N(CCc2ccccc2)C[C@H]1C	·	·	·	-4	·	·
C[C@H]1CCCCO[C@H](CN(C)Cc2ccc(C(F)(F)F)cc2)[C@@H](C)CN([C@@H](C)CO)C(=O)c2cc(NC(=O)c3ccncc3)ccc2O1	·	·	·	-19	·	·
Cc1cc(NS(=O)(=O)c2ccc(NS(=O)(=O)c3ccc(Br)cc3)cc2)no1	-2	1	57*	10	-4	+
CC(C)(C)c1cc(=O)n2[nH]c(N)nc2n1	-6	0	2	10	14	·
CC(C)(CO)NCc1cc(Br)ccc1OCc1ccccc1	-13	0	-17	·	1	·
CC(=O)N1CCCCN2[C@H](C1)[C@H](c1ccc(-c3ccc(C)cc3)cc1)[C@@H]2CO	·	·	·	-23	·	·
CC(C)C(OC(=O)c1oc2ccccc2c1CSC1CCCCC1)C(=O)NC(N)=O (stereo not drawn)	·	0	·	·	·	·
C[C@H](CO)N1C[C@H](C)[C@@H](CN(C)C(=O)Nc2cccc3ccccc23)Oc2ccc(NC(=O)Cn3cnnn3)cc2C1=O	·	·	·	32	·	·
C[C@H](CO)N1C[C@H](C)[C@@H](CN(C)S(=O)(=O)c2cn(C)cn2)Oc2c(NC(=O)CCCN(C)C)cccc2C1=O	·	·	·	-1	·	·
O=C1Nc2ccccc2N(C(=O)c2c(F)cccc2F)C1c1nc2ccccc2[nH]1 (stereo not drawn)	·	·	52*	37	·	·
COc1cc(C(=O)OCCN2CCCCC2)ccc1O	7	0	-4	·	0	·
COc1ccc(-c2ccc(SCC(=O)NC3CCCC3)nn2)cc1	·	·	-21	-7	4	·
COc1ccc(CCNC(=O)c2cc3c(=O)n4ccccc4nc3n(CCN3CCOCC3)c2=N)cc1	-16	-1	40*	5	-9	i
Cc1noc(C)c1NC(=O)N(C)C[C@@H]1Oc2c(NC(=O)CCCCCC(=O)Nc3ccccc3N)cccc2C(=O)N([C@@H](C)CO)C[C@H]1C	·	·	·	7	·	·
S=c1[nH]c(-c2ccccc2)cn1/N=C/c1ccc(Br)cc1	-2	0	42*	15	-1	i
C[C@@H]1CCCCO[C@H](CN(C)S(=O)(=O)c2cn(C)cn2)[C@H](C)CN([C@@H](C)CO)C(=O)c2cc(NC(=O)Nc3ccc(F)cc3)ccc2O1	·	·	·	-12	·	·
CN1CCN(c2ccc(NC(=O)c3cc4ccccc4o3)cc2)CC1	-5	0	3	·	-12	·
CCCc1cc(=O)n2[nH]c(-c3cc(OC)c(OC)c(OC)c3)nc2n1	7	-1	39*	·	4	i
CCc1cc(=O)oc2cc(OCC=C(C)C)ccc12	-3	1	33	-4	2	·
COc1ccc(C(=O)CSc2nnc(-c3cc(C)on3)o2)cc1	-4	0	-388	13	6	·
O=C(NN1C(=O)c2ccccc2NC1c1cccnc1)c1ccccc1 (stereo not drawn)	-1	-1	41*	-11	-7	i
OC1CCN(c2c3c(nc4cc(-c5ccc(F)cc5)nn24)CCC3)CC1	-9	-2	45*	·	·	i
SMILES	dFosB act	A1 inh	Neddylation inh	INS-1E GSIS act	Vif inh	Neddyl inh conf
COc1ccccc1NC(=O)N(C)C[C@H]1Oc2cc(Br)ccc2S(=O)(=O)N([C@@H](C)CO)C[C@H]1C	·	·	·	-10	·	·
O=[N+]([O-])c1ccc(NN=Cc2ccccc2O)nc1	6	·	-21	·	8	·
O=C(CSc1cccc2cccnc12)N/N=C/c1cccc(O)c1	-11	0	43*	·	-5	i
O=C(Nc1cc(S(=O)(=O)Nc2ccccc2Cl)ccc1O)c1sc2cc(Cl)ccc2c1Cl	101*	0	32	35	3	·
CC(C)CC#Cc1ccc2c(c1)O[C@@H](CN(C)Cc1ccccc1)[C@@H](C)CN([C@H](C)CO)S2(=O)=O	·	·	·	51	·	·
CC1CCN(Cc2cc(=O)oc3ccc(C(C)C)cc23)CC1	-5	1	-5	26	-6	·
Cc1ccccc1C(=O)Nc1ccccc1-c1nnn(CC(=O)Nc2ccc3c(c2)OCCO3)n1	31*	0	-33	·	-4	·
COC(=O)c1ccc2nc(-c3ccc(F)cc3)c(Cc3ccccc3OC)n2c1	·	·	53*	3	·	i
C=C1/C=C(\C)[C@](C)(O)C[C@H](O)CC(=O)[C@H](O)[C@@H](O)[C@H](C)C[C@H](C)OC(=O)/C(C)=C/CC/C=C/[C@@H]2O[C@H]2C[C@H](C)C1	·	15*	·	·	·	·
CCOC(=O)c1nc(C)sc1-c1ccnn1S(=O)(=O)c1cccc(Cl)c1	2	-1	76*	·	12	i
O=C([C@H]1N[C@H]2c3ccc(-c4ccccc4F)c(=O)n3C[C@H]2[C@@H]1CO)N1CCc2ccccc2C1	·	·	·	4	·	·
C/C(=N\NC(=O)c1ccc(Cl)c(Cl)c1)c1ccc(Br)s1	6	-1	-50	102*	2	·
Cc1cc2nc(C)c(=O)n(C)c2cc1C	-15	0	47*	12	-7	i
CC(C)N1CCc2c(sc(NC(=O)Cc3ccccc3)c2C(N)=O)C1	-10	0	8	1	0	·
COCCn1nnnc1CN(Cc1cccnc1)Cc1cc2cc(OC)ccc2[nH]c1=O	6	·	43*	·	6	i
O=[N+]([O-])c1cccc(/C=C/c2nc[nH]c2[N+](=O)[O-])c1	-5	-5	-19	40*	-5	·
Cc1ccc2nc(C(C)(C)C)c(Cc3cccc(F)c3)n2c1	·	·	40*	-19	·	i
Cc1ccc(-c2c(C#N)c(N)nc3c2CCCC3)o1	-4	-1	45*	-9	-2	i
Cc1nc2scc(C)n2c(=O)c1S(=O)(=O)NCc1ccccc1Cl	-1	2	41*	8	-3	i
COc1ccc(NC(=O)Nc2ccc3c(c2)[C@@H]2C[C@H](CC(=O)N4CCCCC4)O[C@@H](CO)[C@@H]2O3)cc1	·	·	·	-2	·	·
COc1cccc(S(=O)(=O)N[C@@H]2CC[C@@H](CCn3cc(-c4ccccc4OC)nn3)O[C@@H]2CO)c1	·	·	·	17	·	·
CSc1ccc(/C=N/NC(=O)c2sccc2C)cc1	-7	-9	38*	·	-2	i
C[C@H]1CN([C@@H](C)CO)C(=O)c2cc(-c3ccccc3)cnc2O[C@H]1CN(C)Cc1cccnc1	·	·	·	14	·	·
CN(C)C(=O)c1cccc(-c2ccccc2[C@H]2[C@H](C#N)N(C(=O)C3CCCC3)[C@H]2CO)c1	·	·	·	-1	·	·
O=c1[nH]c2cc3c(cc2cc1CN(Cc1cccs1)Cc1nnnn1Cc1ccco1)OCCO3	5	0	45*	·	0	i
CN(C)CC/C=C1\c2ccccc2Sc2ccc(Cl)cc21	5	0	1	12	-3	·

Compound activity as filed in PubChem BioAssay.
